# According to PubChem BioAssay (NCATS):
# Results filed as inconclusive are left out. Values without a mark were called inactive. Active and inactive are the calls of the source. Calls come from the whole dose curve; as a rule, active = well fitted cell-killing curve with a large enough effect; inconclusive = small, poorly fitted or top-dose-only effect, or effect the other way; inactive = flat fitted curve, though single readings scatter.
# System: Hek293T
# Test: Primary qHTS to identify gynecologic anti-cancer compounds using libraries of approved drugs and bioactive compounds (AID 1345084); note: nearly all actives have a fitted effect of over 55% in size
# Settings: Gynecologic cancer cell panel viability, ATPlite luminescence, 48 h, control line for the selectivity index; series mostly up to 57.5 µM; activity change, negative = cytotoxicity: at the top concentration
# Outline: (§1)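 Five-point cytotoxicity, 48 h drug exposure at 37 C, 5% CO2, on cells seeded 16 h beforehand. ATP content read by ATPlite luminescence.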
# % is set by controls: 0 for no effect and ±100 for the full control effect; potency is the fitted concentration of half-maximal effect.
SMILES,"activity change, negative = cytotoxicity [%]",Potency
C[C@H]1O[C@@H](n2cc(F)c(=O)[nH]c2=O)[C@H](O)[C@@H]1O,1.87,
O=S(=O)(O)c1cc(I)c(O)c2ncccc12,3.93,
CN1[C@@H]2CC(OC(=O)[C@H](CO)c3ccccc3)C[C@H]1[C@@H]1O[C@@H]12 (stereo partly specified),-2.76,
CC1(C)OC(=O)NC1=O,-11.9,
CCCCCCCCCCCCCCCCCCOCC(O)CO (stereo unspecified),-18.9,
CC(=O)CCC(=O)O,-15.7,
C=CCn1c(=O)n([C@@H]2O[C@H](CO)[C@@H](O)[C@H]2O)c2nc(N)[nH]c(=O)c21,2.03,
CC(=O)c1ccc2c(c1)N(CCCN(C)C)c1ccccc1S2,-7.93,
CC(=O)Oc1c(C)c(C)c2c(c1C)CC[C@@](C)(CCC[C@H](C)CCC[C@H](C)CCCC(C)C)O2,-0.604,
COc1ccc2cc1Oc1ccc(cc1)C[C@H]1c3c(cc4c(c3Oc3cc5c(cc3OC)CCN(C)[C@@H]5C2)OCO4)CCN1C,-1.4,
CC[C@H]1CN2CCc3cc(OC)c(OC)cc3[C@@H]2C[C@@H]1C[C@H]1NCCc2cc(OC)c(OC)cc21,,282 nM (active)
C[C@H](N)[C@H](O)c1cccc(O)c1,3.27,
COC(=O)C1=C(C)NC(C)=C(C(=O)OC)C1c1ccccc1[N+](=O)[O-],3.42,
Cc1cc(O)cc2c1O[C@](C)(CCC[C@H](C)CCC[C@H](C)CCCC(C)C)CC2,-8.73,
CCCCN(CCCC)CC(O)c1cc(Cl)cc2c1-c1ccc(Cl)cc1/C2=C/c1ccc(Cl)cc1 (stereo unspecified),-16.8,
CC(=O)NC(Cc1ccccc1)C(=O)O (stereo unspecified),,inactive
CC(=O)OCC(=O)[C@@]1(O)CC[C@H]2[C@@H]3CCC4=CC(=O)CC[C@]4(C)[C@H]3C(=O)C[C@@]21C,-0.935,
CNCC(O)c1ccc(O)c(O)c1 (stereo unspecified),-28.4,
CC[C@@]1(c2ccccc2)NC(=O)N(C)C1=O,-1.65,

# System: JEG-3
# Test: as above
# Settings: Gynecologic cancer cell panel viability, ATPlite luminescence, 48 h; series mostly up to 57.5 µM; activity change, negative = cytotoxicity: at the top concentration
# Outline: as §1
row,SMILES,"activity change, negative = cytotoxicity"
1,NC(=O)NC(=O)Cc1ccccc1,-2.64%
2,NC(=O)NNc1ccccc1,4.09%
3,N[C@H](C(=O)O)c1ccc(O)cc1,-3.45% [at 25.3 µM]
4,NC(=O)c1ncn([C@@H]2O[C@H](CO)[C@@H](O)[C@H]2O)n1,0.33%
5,Nc1ccc(S(=O)(=O)NC(=O)c2ccccc2)cc1,-2.88%
6,CCN(CC)CCNC(=O)c1c(C)[nH]c(/C=C2\C(=O)Nc3ccc(F)cc32)c1C,4.12%
7,N[C@H]1C(O)O[C@H](CO)[C@@H](O)[C@@H]1O (stereo partly specified),0.0555%
8,O=S(=O)(O)NC1CCCCC1,9.77%
9,OC[C@H]1O[C@@H](O[C@@H]2[C@@H](CO)O[C@](O)(CO)[C@H]2O)[C@H](O)[C@@H](O)[C@H]1O,4.16%
10,CNCCC(Oc1ccc(C(F)(F)F)cc1)c1ccccc1 (stereo unspecified),4.34%
11,CN(C)CCCO[C@@H]1[C@H]2OC(C)(C)O[C@H]2O[C@@H]1C(O)CO (stereo partly specified),5.55%
12,C[C@@H]1CC[C@@]2(OC1)O[C@H]1C[C@H]3[C@@H]4CC[C@H]5C[C@@H](O)CC[C@]5(C)[C@H]4CC(=O)[C@]3(C)[C@H]1[C@@H]2C,-0.879% [at 6.55 µM]
13,CNCCCC1c2ccccc2C=Cc2ccccc21,-10.1%
14,CC1=C(CC(=O)O)c2cc(F)ccc2/C1=C\c1ccc(S(C)=O)cc1 (stereo unspecified),15.4%
15,COCCOC(=O)C1=C(C)NC(C)=C(C(=O)OC/C=C/c2ccccc2)C1c1cccc([N+](=O)[O-])c1 (stereo unspecified),9.91%
16,CC(=O)O[C@@]12CO[C@@H]1C[C@H](O)[C@@]1(C)C(=O)[C@H](O)C3=C(C)[C@@H](OC(=O)[C@H](O)[C@@H](NC(=O)OC(C)(C)C)c4ccccc4)C[C@@](O)([C@@H](OC(=O)c4ccccc4)[C@H]21)C3(C)C,-1.47%
17,C[C@H]1O[C@@H](n2cc(F)c(=O)[nH]c2=O)[C@H](O)[C@@H]1O,9.97%
18,Cc1cc(N)c2ccccc2[n+]1CCCCCCCCCC[n+]1c(C)cc(N)c2ccccc21,-9.29%
19,O=S(=O)(O)c1cc(I)c(O)c2ncccc12,7.12%
20,CN1[C@@H]2CC(OC(=O)[C@H](CO)c3ccccc3)C[C@H]1[C@@H]1O[C@@H]12 (stereo partly specified),5.35%
21,CC1(C)OC(=O)NC1=O,-7.49%
22,CCCCCCCCCCCCCCCCCCOCC(O)CO (stereo unspecified),-26.2%
23,CC(=O)CCC(=O)O,-6.09%
24,C=CCn1c(=O)n([C@@H]2O[C@H](CO)[C@@H](O)[C@H]2O)c2nc(N)[nH]c(=O)c21,-2.68%
25,CC(=O)c1ccc2c(c1)N(CCCN(C)C)c1ccccc1S2,11.9%
26,CC1(C)CO[C@@H](CC(=O)O)CN1,0.677%
27,CC(=O)Oc1c(C)c(C)c2c(c1C)CC[C@@](C)(CCC[C@H](C)CCC[C@H](C)CCCC(C)C)O2,-14.1%
